# Measurements: the supplement of paper PMC10849652
# Targets with a hit are over-represented here; the source holds about 8,800 in all. About 0.5% of all pairs of compound and target were hits. Values without a mark were called inactive.
# Columns and labels:
# Assay in all cases: log2 fold change, soluble protein after heating vs DMSO (PISA); higher = thermal stabilisation; K562 lysate, 10 uM; active = over 0.2 and 3.5 SD of the protein, either way, in both replicates (recomputed)
# erlotinib = compound: C#Cc1cccc(Nc2ncnc3cc(OCCOC)c(OCCOC)cc23)c1 [erlotinib]
# Procedure, shortened: (§1)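 Values give the log-two fold change in thermal stability against solvent controls, from duplicates. Crude K562 extract at 1 mg/mL protein, made by dounce homogenisation in PBS pH 7.4 with 1 mM MgCl2, was treated with 10 μM compound for 30 min. After 3 min heating across 48°C-58°C, aliquots were pooled, adjusted to 0.5% NP-40 at 4°C and centrifuged at 21,000xg for 90 min. The supernatant was measured by TMTpro 16plex LC-MS/MS with channel sums equalised.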
# [1] = compound: C/C(=N\NC(=O)C1=CC(=CC=C1)S(=O)(=O)N2CCOCC2)/C3=C(C=CC(=C3)Cl)O
# Procedure, shortened: as §1
# [2] = compound: C1=CC(=CC=C1C2=NC3=C(N2)C=C(C=C3)C(=O)N)OC4=CC=C(C=C4)Cl
# Procedure, shortened: as §1
# [3] = compound: C1=CC2=C(C=CC(=C2)/C=C\3/C(=O)NC(=NCC4=CC=CS4)S3)N=C1
# Procedure, shortened: as §1
# [4] = compound: C1=CC2=NC=CN=C2C=C1/C=C/3\C(=O)NC(=O)S3
# Procedure, shortened: as §1
# [5] = compound: C1=CC=C(C=C1)C2=NC(=C(N2)C3=CC=NC=C3)C4=CC(=C(C=C4)Cl)O
# Procedure, shortened: as §1
# [6] = compound: C1=CC=C2C(=C1)C3=NNC4=CC=CC(=C43)C2=O
# Procedure, shortened: as §1
# [7] = compound: C1CCN(C1)C(=O)NC2=CC=CC(=C2)NC3=NC=C(C(=N3)NCCC4=CN=CN4)Br
# Procedure, shortened: as §1
# [8] = compound: C1CN(CCC1(CC2=CC=C(C=C2)Cl)N)C3=NC=NC4=C3C=CN4
# Procedure, shortened: as §1
# IRAK-1-4 Inhibitor I = compound: C1COCCN1CCN2C3=CC=CC=C3N=C2NC(=O)C4=CC(=CC=C4)[N+](=O)[O-] [IRAK-1-4 Inhibitor I]
# Procedure, shortened: as §1
# ibrutinib = compound: C=CC(=O)N1CCC[C@@H](n2nc(-c3ccc(Oc4ccccc4)cc3)c3c(N)ncnc32)C1 [ibrutinib]
# Procedure, shortened: as §1
# [9] = compound: CC(=O)c1cnc2ccc(-c3cc(Cl)c(O)c(Cl)c3)nc2c1N[C@H]1CC[C@H](CN(C)C)CC1
# Procedure, shortened: as §1
# ralimetinib = compound: CC(C)(C)Cn1c(N)nc2ccc(-c3[nH]c(C(C)(C)C)nc3-c3ccc(F)cc3)nc21 [ralimetinib]
# Procedure, shortened: as §1
# [10] = compound: CC(C)(O)CC(=O)NCCn1ccc2ncnc(Nc3ccc(Oc4cccc(C(F)(F)F)c4)c(Cl)c3)c21
# Procedure, shortened: as §1
# [11] = compound: CC(C)C1=C2N=C(C=C(N2N=C1)NCC3=CC=CC=C3)NCCCCCCN
# Procedure, shortened: as §1
# [12] = compound: CC1=C(C(CC(=O)N1)C2=CC=C(C=C2)C(F)(F)F)C(=O)NC3=C(C=C4C(=C3)C=NN4)F
# Procedure, shortened: as §1
# [13] = compound: CC1=C(C2=C(C=C1)C(=O)C3=CC=CC=C3N2CCCN)C
# Procedure, shortened: as §1
# [14] = compound: CC1=C(C=C(C=C1)NC(=O)C2=CC(=CC=C2)C(C)(C)C#N)NC3=CC4=C(C=C3)N=CN(C4=O)C
# Procedure, shortened: as §1
# [15] = compound: CC1=C(C=C(C=C1)NC(=O)C2=CC(=CC=C2)N(C)C)NC(=O)C3=CC=C(C=C3)O
# Procedure, shortened: as §1
# [16] = compound: CC1=CC=C(C=C1)SC2=C3C=C(SC3=CN=C2)C(=O)N
# Procedure, shortened: as §1
# Chain of UniProt Q9NW68 (Q9NW68 whole entry, looked up): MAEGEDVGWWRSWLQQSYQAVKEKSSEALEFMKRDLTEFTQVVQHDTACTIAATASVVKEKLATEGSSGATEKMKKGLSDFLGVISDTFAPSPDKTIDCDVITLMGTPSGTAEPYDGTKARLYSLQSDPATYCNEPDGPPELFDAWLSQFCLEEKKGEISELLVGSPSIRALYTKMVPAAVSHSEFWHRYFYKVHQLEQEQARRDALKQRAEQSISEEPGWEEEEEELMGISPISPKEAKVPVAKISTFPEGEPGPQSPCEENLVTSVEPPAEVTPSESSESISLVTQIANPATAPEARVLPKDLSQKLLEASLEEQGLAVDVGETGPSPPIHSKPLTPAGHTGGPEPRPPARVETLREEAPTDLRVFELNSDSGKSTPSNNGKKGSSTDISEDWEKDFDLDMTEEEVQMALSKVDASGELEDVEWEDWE
# Chain of UniProt O95352 (O95352 whole entry, looked up): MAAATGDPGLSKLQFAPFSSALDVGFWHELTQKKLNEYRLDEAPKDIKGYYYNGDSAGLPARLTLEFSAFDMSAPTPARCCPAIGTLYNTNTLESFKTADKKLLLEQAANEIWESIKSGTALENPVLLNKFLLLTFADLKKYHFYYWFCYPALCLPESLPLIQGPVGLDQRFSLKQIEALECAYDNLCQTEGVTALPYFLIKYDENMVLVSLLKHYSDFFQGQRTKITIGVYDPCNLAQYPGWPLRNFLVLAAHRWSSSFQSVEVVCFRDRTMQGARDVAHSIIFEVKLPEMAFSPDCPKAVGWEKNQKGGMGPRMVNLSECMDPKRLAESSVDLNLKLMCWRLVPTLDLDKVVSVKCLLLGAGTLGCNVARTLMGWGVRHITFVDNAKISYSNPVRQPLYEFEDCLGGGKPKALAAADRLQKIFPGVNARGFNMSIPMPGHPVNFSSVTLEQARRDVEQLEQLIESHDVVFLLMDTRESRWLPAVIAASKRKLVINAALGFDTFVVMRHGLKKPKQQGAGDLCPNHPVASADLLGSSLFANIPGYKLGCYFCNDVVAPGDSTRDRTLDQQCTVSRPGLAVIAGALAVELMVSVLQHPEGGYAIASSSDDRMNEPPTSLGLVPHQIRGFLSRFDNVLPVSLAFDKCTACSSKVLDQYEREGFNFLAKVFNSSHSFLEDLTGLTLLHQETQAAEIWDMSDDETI
# Chain of UniProt P98196 (P98196 whole entry, looked up): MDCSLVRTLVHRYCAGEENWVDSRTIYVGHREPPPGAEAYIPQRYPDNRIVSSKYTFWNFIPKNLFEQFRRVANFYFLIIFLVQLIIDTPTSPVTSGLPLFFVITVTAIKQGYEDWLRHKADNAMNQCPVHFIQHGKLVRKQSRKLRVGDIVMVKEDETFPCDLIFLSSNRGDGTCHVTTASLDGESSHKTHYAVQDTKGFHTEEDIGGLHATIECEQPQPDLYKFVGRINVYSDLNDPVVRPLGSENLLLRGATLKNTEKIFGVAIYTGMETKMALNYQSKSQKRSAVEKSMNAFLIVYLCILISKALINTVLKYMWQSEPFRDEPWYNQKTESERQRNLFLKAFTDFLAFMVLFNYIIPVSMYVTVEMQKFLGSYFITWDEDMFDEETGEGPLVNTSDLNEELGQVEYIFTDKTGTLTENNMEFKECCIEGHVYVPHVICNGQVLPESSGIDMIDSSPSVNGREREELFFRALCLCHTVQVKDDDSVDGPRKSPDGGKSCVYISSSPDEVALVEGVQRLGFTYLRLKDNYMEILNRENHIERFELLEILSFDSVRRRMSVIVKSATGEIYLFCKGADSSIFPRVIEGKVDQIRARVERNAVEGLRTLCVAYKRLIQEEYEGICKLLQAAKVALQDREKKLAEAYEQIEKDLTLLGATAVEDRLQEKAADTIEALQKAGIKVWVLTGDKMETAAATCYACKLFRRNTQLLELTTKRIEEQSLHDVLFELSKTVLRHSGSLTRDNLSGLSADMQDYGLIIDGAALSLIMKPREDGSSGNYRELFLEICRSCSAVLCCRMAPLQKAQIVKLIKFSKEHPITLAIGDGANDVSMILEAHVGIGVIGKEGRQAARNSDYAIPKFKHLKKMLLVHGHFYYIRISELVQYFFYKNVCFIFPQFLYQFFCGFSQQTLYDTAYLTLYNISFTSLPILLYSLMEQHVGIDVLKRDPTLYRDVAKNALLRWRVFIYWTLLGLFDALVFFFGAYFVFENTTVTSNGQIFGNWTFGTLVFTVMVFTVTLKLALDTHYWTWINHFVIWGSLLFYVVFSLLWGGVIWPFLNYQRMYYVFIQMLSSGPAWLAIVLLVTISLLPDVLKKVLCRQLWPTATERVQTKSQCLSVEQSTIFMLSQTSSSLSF
# Chain of UniProt Q8N5S9 (Q8N5S9 whole entry, looked up): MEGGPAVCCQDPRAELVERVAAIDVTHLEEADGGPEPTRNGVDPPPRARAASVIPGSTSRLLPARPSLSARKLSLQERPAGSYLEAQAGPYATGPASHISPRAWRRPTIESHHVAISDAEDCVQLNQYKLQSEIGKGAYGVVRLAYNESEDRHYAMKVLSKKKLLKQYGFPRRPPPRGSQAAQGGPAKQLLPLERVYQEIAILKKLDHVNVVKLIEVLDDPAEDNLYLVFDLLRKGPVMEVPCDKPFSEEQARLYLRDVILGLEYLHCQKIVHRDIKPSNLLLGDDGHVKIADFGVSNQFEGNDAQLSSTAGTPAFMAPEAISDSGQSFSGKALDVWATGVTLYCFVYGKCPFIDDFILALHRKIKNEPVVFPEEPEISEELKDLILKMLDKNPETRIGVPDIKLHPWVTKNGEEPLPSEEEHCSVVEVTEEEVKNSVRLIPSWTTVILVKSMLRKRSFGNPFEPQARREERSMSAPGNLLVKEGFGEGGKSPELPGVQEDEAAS
# Chain of UniProt O75419 (O75419 whole entry, looked up): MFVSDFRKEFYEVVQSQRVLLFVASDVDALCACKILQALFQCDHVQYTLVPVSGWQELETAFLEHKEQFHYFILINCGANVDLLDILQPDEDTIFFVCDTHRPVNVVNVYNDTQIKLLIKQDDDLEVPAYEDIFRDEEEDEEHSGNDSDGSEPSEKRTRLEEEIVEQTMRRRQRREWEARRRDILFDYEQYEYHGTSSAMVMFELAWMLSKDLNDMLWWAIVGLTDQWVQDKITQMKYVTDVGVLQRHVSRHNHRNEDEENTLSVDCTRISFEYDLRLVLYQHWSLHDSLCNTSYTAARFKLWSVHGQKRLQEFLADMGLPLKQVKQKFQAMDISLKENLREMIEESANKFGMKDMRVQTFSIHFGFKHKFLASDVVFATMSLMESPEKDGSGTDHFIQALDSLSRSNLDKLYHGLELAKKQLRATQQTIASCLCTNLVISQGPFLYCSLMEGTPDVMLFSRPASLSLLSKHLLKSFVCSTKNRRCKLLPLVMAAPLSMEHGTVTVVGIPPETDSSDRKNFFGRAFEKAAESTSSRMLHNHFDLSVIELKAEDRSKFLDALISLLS
Target,log2 fold change (erlotinib),log2 fold change [1],log2 fold change [2],log2 fold change [3],log2 fold change [4],log2 fold change [5],log2 fold change [6],log2 fold change [7],log2 fold change [8],log2 fold change (IRAK-1-4 Inhibitor I),log2 fold change (ibrutinib),log2 fold change [9],log2 fold change (ralimetinib),log2 fold change [10],log2 fold change [11],log2 fold change [12],log2 fold change [13],log2 fold change [14],log2 fold change [15],log2 fold change [16]
BSDC1 (UniProt Q9NW68),-0.002,0.01,-0.039,0.046,-0.025,-0.024,0.036,-0.029,0,0.059,0.048,0.008,-0.004,-0.023,0.062,0.038,0.01,0.022,-0.047,0.011
CDC45 isoform 3 (UniProt O75419),0.035,-0.008,-0.065,0.029,-0.005,-0.022,-0.017,-0.014,-0.004,0.066,0.034,0.045,0.014,0.021,-0.005,0.036,-0.006,-0.032,0.031,-0.004
ATP11A (UniProt P98196),-0.003,-0.067,-0.033,-0.011,-0.022,0.016,0.102,-0.005,-0.015,0.087,-0.02,0.091,0.122,-0.046,-0.017,-0.019,-0.065,-0.006,-0.074,0.02
CAMKK1 isoform 2 (UniProt Q8N5S9),-0.037,0.042,-0.003,-0.085,0.043,-0.01,0.042,-0.076,-0.069,0.001,0.027,0.189,0.063,-0.153,-0.059,-0.008,-0.055,0.014,0.004,0.138
ATG7 (UniProt O95352),0.03,0.113,0.035,0.001,0.015,-0.003,-0.06,-0.028,0.032,0.017,0.014,-0.008,0.026,-0.016,-0.022,0.021,0.002,-0.001,0.011,0.027
ATR (UniProt Q13535),-0.025,-0.012,-0.055,0.336,0.255,0.125,0.071,-0.005,0.125,-0.025,0.06,0.319,0,-0.037,0.016,-0.015,-0.031,0.032,0.039,-0.053
BRD4 (UniProt O60885),-0.001,-0.011,0.059,0.013,-0.007,0.05,-0.061,-0.016,0.032,0.028,-0.011,-0.017,0.023,-0.042,-0.016,-0.006,0.001,0.061,0.006,-0.021
ATM (UniProt Q13315),0.02,-0.031,-0.02,-0.064,-0.052,-0.001,0.043,-0.016,-0.042,0.007,0.027,0.253 (active),0.013,-0.021,0.04,0.002,-0.027,-0.014,-0.015,-0.013
